Reference: PubChem BioAssay (NCI)
Compounds without any hit were thinned out: in the full panel of roughly 83,000, 20% have a hit.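 Cells were grown in 96-well plates and exposed to the test compound at a single concentration for 48 hours; results are reported as percent growth, with values below 10 considered active.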 Unmarked numbers belong to inactive results. Activity calls are given as the source filed them.

System: EKVX NSCLC
Assay: NCI-60 one-dose screen, 48 h (100 = growth as untreated, 0 = no growth, -100 = all killed)
Settings: 10 µM unless noted
Experimental: Growth inhibition of the EKVX human Non-Small Cell Lung tumor cell line is measured as a screen for anti-cancer activity. Cells are grown in 96 well plates and exposed to the test compound for 48 hours. Compounds are tested at a single concentration, which is 10^-5 M for most compounds. The reported endpoint is percent growth (GI% or GIPRCNT), where numbers from 0 - 100% represent growth inhibition, and numbers from -100% - 0 represent cell death. For example, a value of 40 represents 60% growth inhibition. A value of 0 means no net growth occurred over the course of the experiment. A value of -40 indicates 40% of cells at the beginning of the experiment died by the end of the experiment. A value of -100 means all cells are dead at the end of the experiment.
NCI-60 Human Tumor Cell Lines Screen was performed using the standard one-dose NCI protocol, which is described in more detail at https://dtp.cancer.gov/discovery_development/nci-60/default.htm.
Compounds with GIPRCNT values below 10 were considered active. Activity score was based on GIPRCNT using the following formula: […]
Score is 0 for GIPRCNT values of 100 or above, 50 for GIPRCNT values of 0, and 100 for GIPRCNT values of -100.

Structure (SMILES) | growth
CN1CCN(CC(=O)Nc2nc(-c3cccc(NS(=O)(=O)c4cccc5c(N(C)C)cccc45)c3)cs2)CC1 | 66.4%
O=C(c1ccccc1)N1N=C(c2ccccc2)CC1c1nnc2n(Cc3ccccc3)c(=O)c3c4c(sc3n12)CCCC4 (stereo not given) | 102%
COc1cccc(C(=O)NCCCNc2cc(-c3cn(-c4ccccc4)nc3-c3cccc(OC)c3)ccn2)c1 | 60.1%
O=c1[nH]ccc2nc(N3CCC(O)CC3)nc(Nc3ccc(N4CCOCC4)cc3)c12 | 89%
CC1=C([Se]CC(OC(=O)[C@@H](CO)NC(=O)OC(C)(C)C)C(=O)NC(C)(C)C)C(=O)c2ccccc2C1=O (stereo not given in full) | -56% (active)
COc1ccc(-c2nc3c(N)c(CO)c(C)nc3o2)cc1 | 95.7%
COC(=O)[C@]12CC[C@@H](C)[C@H](C)[C@@H]1C1=CC[C@@H]3[C@@]4(C)C(C=O)=C[C@@](C)(COS(C)(=O)=O)C4[C@H](O)C[C@@]3(C)[C@]1(C)CC2 (stereo not given in full) | -22.4% (active)
COc1ccc(C2CC(c3cccc(OC)c3)=NN2C(=O)c2cc(OC)c(OC)c(OC)c2)cc1 (stereo not given) | 46.5%
Cc1ccc2nc(NC(=O)CSc3nc(Nc4ccc([N+](=O)[O-])cc4)c(C#N)c(-c4ccccc4)n3)sc2c1 | 91.1%
C=CCNc1nc(NN2C(=O)c3cccc4cccc(c34)C2=O)nc(-n2cnc3ccccc32)n1 | 62.8%
O=C(/C=C/c1ccc(Cl)nc1)c1ccc(Cl)cc1Cl | 97.5%
Cc1cc(=O)[nH]c(N=Nc2c(O)[nH]c3ccccc23)n1 | 111%
NS(=O)(=O)c1ccc(-n2nc(C(=O)N/N=C\c3ccc(F)cc3)cc2-c2ccc(Cl)cc2)cc1 | 75.1%
CCN(CC)S(=O)(=O)c1cccc(-c2ccc3c(NC(=O)C4CC4)n[nH]c3c2)c1 | 27.5% [6.25 µM]
COc1ccc2c(c1)C(=O)/C(=C/c1ccc(OCC(=O)Nc3nccs3)cc1)O2 | 32.7%
CC(=O)N1N=C(c2ccc(Nc3nc(Nc4ccc(F)cc4)nc(Nc4ccc(F)cc4)n3)cc2)CC1c1cccc([N+](=O)[O-])c1 (stereo not given) | 90.2%
CCN1C(=O)N(CC)C2Nn3c(s/c(=C4\C(=O)N(C)c5ccccc54)c3=O)=NC21 (stereo not given) | 71.2%
Cc1ccccc1NC(=O)N/C(N)=N/c1nc(C)c(C)s1 | 55%
O=C(O)C1CCC(=O)N1C(=O)OCc1ccccc1 (stereo not given) | 97.8%
COc1ccc2c(c1)[nH]c(=O)c1c3cccnc3cn21 | 63.2%

Structure (SMILES) | growth
CCOC(=O)c1csc(NC(=O)COc2cccc(/C=C3\Oc4cc(OC)ccc4C3=O)c2)n1 | 98.6%
COc1ccc(/C=N\NC(=O)c2cc(-c3ccc(Br)cc3)n(-c3ccc(S(N)(=O)=O)cc3)n2)cc1 | 61.2%
COc1cc(/C=C/C(=O)c2cccc(-n3cc(-c4ccccc4)[nH]c3=O)c2)ccc1O | 70.7%
O=C(N/N=C/c1ccncc1)c1ccc(C(F)(F)F)nc1Nc1cccc(C(F)(F)F)c1 | 18.4%
N#Cc1c(-c2ccccn2)[nH]c(=S)[nH]c1=O | 101%
Cc1ccc(/C=C/c2c(C(=O)/C=C/c3ccc(C(F)(F)F)cc3)c(C)nc3ccccc23)cc1 | -31.6% (active)
Cc1ccc(NS(=O)(=O)c2ccc3c(c2)C2OCCC2C(c2ccc(C(=O)C(C)C)cc2)N3)cc1C (stereo not given) | 24.7%
C[C@@H]1N=C(c2ccc3ccccc3n2)Nc2nc3ccccn3c2C1=O | 77.7%
CN(C)c1ccc(-c2ccc3[nH]c(=O)nc(-c4ccccc4)c3c2)cn1 | 58.5%
COc1ccc(-c2[nH]c(=S)n(C(CC3(C)NCC(=O)N3n3c(-c4ccccc4)cc(C)nc3=S)c3ccc(OC)cc3)c(=O)c2Br)cc1 (stereo not given) | 60.5%
COc1ccc(-c2nc(SCCC(C)C)nc(N/N=C\c3cccc([N+](=O)[O-])c3)c2C#N)cc1 | 40.9%
C=C(C)[C@@H]1CC[C@]2(C(=O)NC3CCCCC3)CC[C@]3(C)[C@H](CC[C@@H]4[C@@]5(C)CCCNC(C)(C)[C@@H]5CC[C@]43C)[C@@H]12 | 77.6%
Cc1occc1-c1n[nH]c(=S)n1N1C(=O)CSC1=S | 99.1%
COc1cc(C(=O)/C=C/c2c(-c3ccc(F)cc3)nc3sc(C)cn23)cc(OC)c1OC | 17.4%
CCN1CCN(c2nc(C)cc(NCc3cc(Nc4ccnc5cc(Cl)ccc45)ccc3F)n2)CC1 | 49.4%
O=c1cc(-c2ccc(Cl)cc2)[nH]c2ccccc12 | 68.3%
O=C(CCCCCCSc1nc(-c2ccccc2)cc(-c2ccc(Cl)cc2)n1)NO | 44.5%
O=C1/C(=C2/C=Nc3ccccc32)N(O)c2ccccc21 | 66.9%
O=C(/C=C/c1c(Cl)nc2sccn12)c1nccs1 | 97.5%
CCCc1cc2c(=O)c(C(=O)OC)c[nH]c2cc1N(CC)CC | 106%
